A number with no mark means an inactive call. Calls of active or inactive are those of the source.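 The calls were made as follows: active = mean inhibition above 46.5%, the solvent-only control mean plus 3 SD; inactive = the rest.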

In the assay the target is Nuclear receptor coactivator 2 (Homo sapiens) (UniProt Q15596). Nature of the assay: inhibition of GAL4-SRC2 driven luciferase expression – cell-based, luminescence, HEK293, triplicate, confirmation (AID 652008).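 Also: 0% = DMSO-treated cells and 100% = Gossypol at 36 µM.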 Particulars: HEK293 GAL4-SRC2 luciferase reporter, at 8.9 µM, hits give high values. On the technique in general: In a reporter assay the amount or activity of a reporter protein is the signal.
Nuclear receptor coactivator 2 (Homo sapiens), sequence (Q15596 whole entry, looked up, the tested form may be a part): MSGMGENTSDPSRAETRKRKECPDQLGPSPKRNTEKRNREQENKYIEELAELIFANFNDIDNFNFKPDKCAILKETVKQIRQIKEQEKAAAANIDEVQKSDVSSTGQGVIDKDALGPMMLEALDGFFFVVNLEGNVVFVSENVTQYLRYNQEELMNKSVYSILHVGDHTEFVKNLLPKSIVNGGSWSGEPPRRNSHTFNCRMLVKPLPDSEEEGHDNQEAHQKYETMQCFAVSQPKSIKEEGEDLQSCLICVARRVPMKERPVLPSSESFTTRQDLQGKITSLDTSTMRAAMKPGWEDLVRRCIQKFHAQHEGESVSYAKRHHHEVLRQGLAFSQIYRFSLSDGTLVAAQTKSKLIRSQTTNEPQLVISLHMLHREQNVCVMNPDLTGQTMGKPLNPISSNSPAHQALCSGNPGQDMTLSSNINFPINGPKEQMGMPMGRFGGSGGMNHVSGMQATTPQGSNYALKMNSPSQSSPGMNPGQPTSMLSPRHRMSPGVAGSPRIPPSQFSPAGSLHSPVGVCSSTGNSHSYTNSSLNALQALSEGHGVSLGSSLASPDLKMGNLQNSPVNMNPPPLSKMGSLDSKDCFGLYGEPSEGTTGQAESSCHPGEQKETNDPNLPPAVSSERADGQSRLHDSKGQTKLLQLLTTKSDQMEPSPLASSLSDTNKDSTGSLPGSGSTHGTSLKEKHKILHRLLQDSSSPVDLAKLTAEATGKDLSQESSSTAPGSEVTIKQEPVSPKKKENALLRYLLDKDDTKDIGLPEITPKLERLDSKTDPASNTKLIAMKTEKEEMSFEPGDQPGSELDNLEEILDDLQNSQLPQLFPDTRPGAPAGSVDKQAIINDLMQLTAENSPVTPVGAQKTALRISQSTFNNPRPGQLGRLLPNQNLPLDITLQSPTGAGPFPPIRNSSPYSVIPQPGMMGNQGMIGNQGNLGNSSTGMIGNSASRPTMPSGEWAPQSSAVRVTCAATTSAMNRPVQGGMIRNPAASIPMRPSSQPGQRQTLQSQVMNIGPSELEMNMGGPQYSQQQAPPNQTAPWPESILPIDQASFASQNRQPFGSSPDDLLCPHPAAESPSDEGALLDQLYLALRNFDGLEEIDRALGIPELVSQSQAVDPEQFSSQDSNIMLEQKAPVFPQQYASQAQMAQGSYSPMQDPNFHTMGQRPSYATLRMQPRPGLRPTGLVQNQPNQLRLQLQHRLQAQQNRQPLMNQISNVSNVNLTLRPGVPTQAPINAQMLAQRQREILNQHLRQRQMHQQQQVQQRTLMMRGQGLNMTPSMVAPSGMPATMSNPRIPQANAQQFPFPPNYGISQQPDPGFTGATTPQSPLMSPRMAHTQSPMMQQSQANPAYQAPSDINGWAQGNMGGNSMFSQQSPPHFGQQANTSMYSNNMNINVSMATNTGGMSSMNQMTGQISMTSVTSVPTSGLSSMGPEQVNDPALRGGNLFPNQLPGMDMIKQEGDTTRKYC
In general, inhibition refers to the change of the read-out against control, counted positive when it falls. For `CN(Cc1cccc(-c2cccnc2)c1)C(=O)Oc1ccc([N+](=O)[O-])cc1`, the inhibition was 49.7% (active).
With `CCN1CCN(S(=O)(=O)c2ccc(Cl)c(C(=O)Nc3ccc(C(=O)N(CC)CC)cc3)c2)CC1` the figure was 2.66%; with `Cc1ccc(N2C(=O)NC(=O)C(CCc3ccccn3)(Cc3ccc(F)cc3)C2=O)cc1` (stereo unspecified), 7.3%.
With `COc1ccc2c3c1O[C@H]1C(=O)CC[C@H]4[C@@H](C2)N(C)CC[C@]314` the figure was -28.4%; with `CC(=O)OC(C)(C)/C=C/C(=O)C(C)(O)C1[C@H](O)C[C@@]2(C)C3CC=C4C(CC[C@@H](O)C4(C)C)[C@]3(CO)C(=O)C[C@]12C` (stereo partly specified), 55.2% (active).
Consider `Cc1nc2cc(-c3cccc(F)c3)nn2c(C)c1CCC(=O)N1CCC2(CC1)OCCO2`, for which the inhibition is 40%.
